Laboratory results as given in PubChem BioAssay (NCATS).
“And” between values parts separate entries of the source, which are not always exact repeats. Equal entries are not always repeated. Results filed as inconclusive are left out. The source made the active and inactive calls. The call rests on the fitted dose curve; in most records, active means well fitted inhibition curve with a large enough effect; inconclusive means small, poorly fitted or top-dose-only effect; inactive means flat fitted curve, though single readings scatter.

What was measured:
CRL-7250 = normal cell line; test: Cytotoxic Profiling of Annotated Libraries Using Quantitative High-Throughput Screening (AID 1296008); conditions: Five cell lines viability, CellTiter-Glo ATP luminescence, 48-72 h; max response: stronger effect = lower value; further: potency means the concentration at half of the fitted maximal effect; on max response: on the % scale 0 is the no-effect control and ±100 the full control effect
Method in brief: (§1)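 Cytotoxicity was measured as CellTiter-Glo ATP luminescence, read after 10 min at room temperature. Compound treatment of the cells lasted 48 or 72 hr at 37 degrees Celsius in a qHTS format.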

HEK293 = test: as above; conditions: Five cell lines viability, CellTiter-Glo ATP luminescence, 48-72 h; max response: stronger effect = lower value
Method in brief: as §1

HaCat [1] = test: as above; conditions: Five cell lines viability, CellTiter-Glo ATP luminescence, 48-72 h; max response: stronger effect = lower value
Method in brief: as §1

KB-3-1 = test: as above; conditions: Five cell lines viability, CellTiter-Glo ATP luminescence, 48-72 h; max response: stronger effect = lower value
Method in brief: as §1

MCC-13 = test: qHTS assay to identify novel small-molecules to repurpose for Merkel cell carcinoma treatment (AID 1296009); conditions: MCC and control cell lines, CellTiter-Glo viability, 72 h; series mostly up to 46 µM
Method in brief: (§2)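 Cell viability measured by CellTiter-Glo following 72 hr compound treatment at 37 degree celsius, with NPC and MIPE libraries tested in 8- and 11-point concentration series.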

MCC-26 = test: as above; conditions: MCC and control cell lines, CellTiter-Glo viability, 72 h; series mostly up to 46 µM
Method in brief: as §2

HACAT [2] = test: as above; conditions: MCC and control cell lines, CellTiter-Glo viability, 72 h; at 44.8 µM (top of the series) unless noted
Method in brief: as §2

HEK293T = test: as above; conditions: MCC and control cell lines, CellTiter-Glo viability, 72 h; at 44.8 µM (top of the series)
Method in brief: as §2

NIH3T3 = test: Cytotoxic Profiling of Annotated Libraries Using Quantitative High-Throughput Screening (AID 1296008); conditions: Five cell lines viability, CellTiter-Glo ATP luminescence, 48-72 h; max response: stronger effect = lower value; further: potency means the concentration at half of the fitted maximal effect; on max response: on the % scale 0 is the no-effect control and ±100 the full control effect
Method in brief: as §1

P93_24 = test: qHTS profiling for inhibitors of Plasmodium falciparum proliferation (AID 504749); further: potency means the concentration at half of the fitted maximal effect; conditions: P. falciparum in erythrocytes, SYBR Green DNA, 72 h; series mostly up to 28.7 µM
Method in brief: (§3)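 In a 72 h erythrocytic culture (37 C, humidified, 5% CO2) at 2.5% hematocrit and 0.3% starting parasitemia, compounds were tested; SYBR Green I in detergent lysis buffer stained parasite DNA overnight.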

P94_40 = test: as above; conditions: P. falciparum in erythrocytes, SYBR Green DNA, 72 h; series mostly up to 28.7 µM
Method in brief: as §3

PAD = test: as above; conditions: P. falciparum in erythrocytes, SYBR Green DNA, 72 h; series mostly up to 28.7 µM
Method in brief: as §3

PC15 = test: as above; conditions: P. falciparum in erythrocytes, SYBR Green DNA, 72 h; series mostly up to 28.7 µM
Method in brief: as §3

PC26 = test: as above; conditions: P. falciparum in erythrocytes, SYBR Green DNA, 72 h; series mostly up to 28.7 µM
Method in brief: as §3

PC49 = test: as above; conditions: P. falciparum in erythrocytes, SYBR Green DNA, 72 h; series mostly up to 28.7 µM
Method in brief: as §3

SC27B = test: as above; conditions: P. falciparum in erythrocytes, SYBR Green DNA, 72 h; series mostly up to 28.7 µM
Method in brief: as §3

TAB109 = test: as above; conditions: P. falciparum in erythrocytes, SYBR Green DNA, 72 h; series mostly up to 28.7 µM
Method in brief: as §3

TAB113 = test: as above; conditions: P. falciparum in erythrocytes, SYBR Green DNA, 72 h; series mostly up to 28.7 µM
Method in brief: as §3

TAB165 = test: as above; conditions: P. falciparum in erythrocytes, SYBR Green DNA, 72 h; series mostly up to 28.7 µM
Method in brief: as §3

W2 = test: as above; conditions: P. falciparum in erythrocytes, SYBR Green DNA, 72 h; series mostly up to 28.7 µM
Method in brief: as §3
Further: nearly all actives have a fitted effect of over 60% in size.

COc1cc(Nc2ncc(F)c(Nc3ccc4c(n3)NC(=O)C(C)(C)O4)n2)cc(OC)c1OC
inactive: max response (HaCat [1]) -23.4% | max response (KB-3-1) 2.88% | Potency (MCC-13) | Potency (MCC-26)
active: Potency (CRL-7250) 2.31 µM | Potency (HEK293) 8.33 µM

O=C(O)c1ccc(-c2c[nH]c3ncc(-c4ccccc4)cc23)cc1C1CCCC1
inactive: max response (CRL-7250) -5.06% | outcome (HEK293) | outcome (HaCat [1]) | outcome (KB-3-1) | outcome (HACAT [2]) | outcome (HEK293T) | Potency (MCC-13) | Potency (MCC-26)

CO[C@H]1C(=O)[C@]2(C)[C@@H](OC)C[C@H]3OC[C@@]3(OC(C)=O)[C@H]2[C@H](OC(=O)c2ccccc2)[C@]2(O)C[C@H](OC(=O)[C@H](O)[C@@H](NC(=O)OC(C)(C)C)c3ccccc3)C(C)=C1C2(C)C
active: Potency (KB-3-1) 0.0008 µM
inactive: max response (CRL-7250) -47% | max response (HEK293) -66.4% | max response (HaCat [1]) -71.6% | Potency (MCC-13) | Potency (MCC-26)

N[C@H](CSC(c1ccccc1)(c1ccccc1)c1ccccc1)C(=O)O
active: Potency (HEK293) 9.35 µM
inactive: max response (CRL-7250) -7.2% | outcome (HaCat [1]) | outcome (HACAT [2]) | Potency (MCC-26)

O=C(Nc1cccc(Br)c1)c1cccc(S(=O)(=O)N2CCCCCC2)c1
inactive: max response (HaCat [1]) 4.06% and -1.39% | max response (NIH3T3) -21.3% | Potency (MCC-13) | Potency (MCC-26)
active: Potency (CRL-7250) 23.1 µM | Potency (HEK293) 13.2 µM and 9.2 µM

CO[C@H]1C[C@@H]2CC[C@@H](C)[C@@](O)(O2)C(=O)C(=O)N2CCCC[C@@H]2C(=O)O[C@H]([C@H](C)C[C@@H]2CC[C@H](OCCO)[C@H](OC)C2)CC(=O)[C@H](C)C=C(C)[C@@H](O)[C@@H](OC)C(=O)[C@H](C)C[C@H](C)C=CC=CC=C1C
inactive: max response (CRL-7250) -75.3% | max response (HaCat [1]) -15.8% | Potency (MCC-13)
active: Potency (HEK293) 0.0017 µM

CCOC(=O)O[C@]1(C(=O)OCCl)CC[C@@H]2[C@H]3CCC4=CC(=O)C=C[C@]4(C)[C@@H]3[C@@H](O)C[C@@]21C
inactive: outcome (P93_24) | Potency (P94_40) | outcome (PAD) | outcome (PC15) | Potency (PC26) | outcome (PC49) | Potency (SC27B) | outcome (TAB109) | Potency (TAB113) | Potency (TAB165) | outcome (CRL-7250) | outcome (HEK293) | outcome (HaCat [1]) | outcome (KB-3-1) | outcome (HACAT [2]) | outcome (HEK293T) | Potency (MCC-13) | Potency (MCC-26)

CC(C)(C)C(=O)Oc1ccc2c(c1)nc(NC(=O)c1cccc([N+](=O)[O-])c1)n2CCCO
inactive: outcome (CRL-7250) | max response (HaCat [1]) -9.39% | max response (KB-3-1) 7.62% | outcome (NIH3T3) | Potency (MCC-13) | Potency (MCC-26)

C[C@H](NC(=O)c1sccc1OCc1ccc(Cl)cc1)c1ccccc1
inactive: max response (NIH3T3) -27.6% | Potency (MCC-13) | Potency (MCC-26)
active: Potency (CRL-7250) 29.6 µM | Potency (HEK293) 16.6 µM | Potency (KB-3-1) 20.9 µM

CC1=C(/C=C/C(C)=C/C=C/C(C)=C/C(=O)Nc2ccc(O)cc2)C(C)(C)CCC1
active: Potency (P94_40) 11.2 µM | Potency (PC26) 12 µM | Potency (SC27B) 10 µM | Potency (TAB113) 11.2 µM | Potency (TAB165) 10 µM | Potency (W2) 5.36 µM | Potency (CRL-7250) 16.8 µM | Potency (HEK293) 5.96 µM | Potency (NIH3T3) 21.1 µM

COc1ccc(-c2coc3cc(O)cc(O)c3c2=O)cc1
inactive: max response (CRL-7250) 1.69% | max response (HaCat [1]) 1.1% | outcome (KB-3-1) | outcome (NIH3T3) | Potency (MCC-13) | Potency (MCC-26)

CCCCC1C(=O)N(c2ccccc2)N(c2ccccc2)C1=O
inactive: outcome (PC15) | outcome (PC49) | Potency (SC27B) | Potency (TAB113) | max response (CRL-7250) -3.59% | max response (HaCat [1]) -4.56% | max response (KB-3-1) 0.189% and 30.8% | max response (NIH3T3) -4.9% | Potency (MCC-13) | Potency (MCC-26)

NC(=O)c1cccc(-c2cc(Nc3ccc(OC(F)(F)F)cc3)ncn2)c1
inactive: max response (CRL-7250) -7.69% and -0.175% | outcome (HaCat [1]) | max response (KB-3-1) -13.5% | max response (NIH3T3) 0.478% and -10.9% | outcome (HACAT [2]) | Potency (MCC-13) | Potency (MCC-26)

O=c1c(-c2ccc(O)cc2)coc2cc(O[C@@H]3O[C@H](CO)[C@H](O)[C@H](O)[C@H]3O)ccc12
inactive: max response (CRL-7250) -13.5% | max response (HaCat [1]) -4.86% | outcome (KB-3-1) | max response (NIH3T3) 1.51% | Potency (MCC-13) | Potency (MCC-26)

O=C1NC(=O)C(=Cc2ccc(-c3ccc(F)cc3)o2)S1
inactive: max response (CRL-7250) -0.559% | max response (HaCat [1]) -17.4% | max response (KB-3-1) -5.29% | max response (NIH3T3) -13.2% | Potency (MCC-13) | Potency (MCC-26)

CCC(=O)O[C@]1(C(=O)CO)CC[C@H]2[C@@H]3CCC4=CC(=O)CC[C@]4(C)[C@@H]3CC[C@@]21C
inactive: max response (HaCat [1]) -31% | max response (KB-3-1) 0.702% | outcome (NIH3T3) | Potency (MCC-13) | Potency (MCC-26)
active: Potency (CRL-7250) 13.2 µM
